AmpC inh no detg: qHTS Inhibitors of AmpC Beta-Lactamase (assay without detergent). P00811. AmpC nitrocefin hydrolysis, absorbance 480 nm, 0.0001% Triton. Potency, µM (series often up to 57.1 µM), for the others: top-dose activity change, negative = inhibition, usual class: inhibitors. 330,000 compounds, 0.52% hits. AID 485341, 2010;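 note: plate controls were no compound for no effect and no enzyme for full effect; nearly all actives have a fitted effect of over 20% in size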
Target sequence (P00811 whole entry, looked up): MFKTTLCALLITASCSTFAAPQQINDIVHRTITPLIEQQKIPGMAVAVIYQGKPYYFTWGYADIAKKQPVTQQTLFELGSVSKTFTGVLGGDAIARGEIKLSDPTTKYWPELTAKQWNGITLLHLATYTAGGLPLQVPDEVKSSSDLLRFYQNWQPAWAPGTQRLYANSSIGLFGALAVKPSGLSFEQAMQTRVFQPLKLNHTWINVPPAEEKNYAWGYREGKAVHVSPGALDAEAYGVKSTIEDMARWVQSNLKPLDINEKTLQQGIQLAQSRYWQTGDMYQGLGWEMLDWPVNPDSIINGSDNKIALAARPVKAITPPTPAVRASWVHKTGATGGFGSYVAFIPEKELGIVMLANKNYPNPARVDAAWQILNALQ
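AmpC (5.3 nM in the dispensed reagent) in 20 mM phosphate pH 7.0 with 0.01% (detergent screen) or 0.0001% Triton X-100 was preincubated with compounds for 15 min at room temperature. Nitrocefin was then added from an 800 uM solution, and hydrolysis was followed at 480 nm.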
Sm TGR inh: qHTS Assay for the Inhibitors of Schistosoma Mansoni Peroxiredoxins; AID 485364, 2010; Potency, µM (series often up to 114 µM), for the others: top-dose activity change, negative = inhibition, hits mostly inhibitors; 360,000 compounds, 3% hits; Schistosoma mansoni thioredoxin glutathione reductase (TGR), Q962Y6; purified TGR, DTNB reduction, TNB absorbance 405 nm; note: % is set by controls: 0 for no effect and ±100 for the full control effect; nearly all actives have a fitted effect of over 60% in size
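Kinetic colorimetric format: TGR-catalysed, NADPH-driven DTNB reduction monitored via TNB absorbance. Enzyme dispensed at 20 nM; compound exposure 15 min at room temperature before reaction start.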
Pf growth 48h: Primary qHTS for delayed death inhibitors of the malarial parasite plastid, 48 hour incubation; P. falciparum luciferase growth in erythrocytes, 48 h; Potency, µM (titrated, usually from 28.7 µM), without a hit: top-dose activity change, negative = inhibition, usual class: inhibitors; 310,000 compounds, 5.9% hits; note: % is set by controls: 0 for no effect and ±100 for the full control effect
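Erythrocytes infected with P. falciparum carrying an integrated firefly luciferase reporter (2% hematocrit, 0.1% parasitemia final) were exposed to compounds in RPMI 1640 with 0.5% Albumax at 37 C, 5% CO2. Growth inhibition was scored as reduced luminescence.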
Pf growth 96h: Primary qHTS for delayed death inhibitors of the malarial parasite plastid, 96 hour incubation; Potency, µM (top dose mostly 28.7 µM), inactives show at the highest dose activity change, negative = inhibition, hits mostly inhibitors; P. falciparum luciferase reporter growth, 96 h; 320,000 compounds, 6.9% hits; note: % is set by controls: 0 for no effect and ±100 for the full control effect
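Erythrocytes infected with luciferase-expressing P. falciparum were dispensed at 2% hematocrit and 0.05% parasitemia (final), then incubated with compounds 96 hours at 37 C in 5% CO2. Luminescence after detection reagent addition reported growth.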
SARS PLpro yeast: qHTS of Yeast-based Assay for SARS-CoV PLP | Potency, µM (doses to about 32.9 µM), for inactives: at the top dose activity, positive = growth rescue, hits mostly activators | AID 485353, 2010 | S. cerevisiae expressing SARS-CoV PLpro, growth rescue | 330,000 compounds, 0.19% hits; calls by dose curve; note: 0% is about no effect; nearly all actives have a fitted effect of over 55% in size
AmpC detergent: qHTS Inhibitors of AmpC Beta-Lactamase (assay with detergent) | P00811 | Potency, µM (highest dose often 114 µM), for the others: at the highest dose activity change, negative = inhibition, most hits filed as inhibitors | AID 485294, 2010 | 370,000 compounds, 0.041% hits | AmpC hydrolysis of nitrocefin, absorbance 480 nm, 0.01% Triton;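 note: 0% = no-compound wells and -100% = no-enzyme wells; nearly all actives have a fitted effect of over 25% in size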
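AmpC (5.3 nM in the dispensed reagent) in 20 mM phosphate pH 7.0 with 0.01% (detergent screen) or 0.0001% Triton X-100 was preincubated with compounds for 15 min at room temperature. Nitrocefin was then added from an 800 uM solution, and hydrolysis was followed at 480 nm.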
* hit, by the source's call; ? = inconclusive; . = no result shown. Sampled rows, rich in hits. Any-hit rate of the full collection: about 12%. Unless noted, calls come from the whole dose curve; as a rule, active = well fitted curve in the direction sought with a large enough effect; inconclusive = small, poorly fitted or top-dose-only effect, or another doubt; inactive = no such curve, though single readings can be large; an effect the other way counts as inactive or inconclusive. Potency is the fitted concentration of half-maximal effect.

SMILES	AmpC inh no detg	Sm TGR inh	Pf growth 48h	Pf growth 96h	SARS PLpro yeast	AmpC detergent
CN(C)S(=O)(=O)c1ccc(C(=O)Nc2nc(-c3cccs3)cs2)cc1	-17%	-7%	.	?	6%	?
CCOC(=O)C(=Cc1ccc(-n2ccnc2)cc1)C(=O)OCC	3%	13µM*	13µM*	?	-23%	6%
Cc1cc(C)cc(N2C(=O)/C(=C\c3ccc(N4CCN(C)CC4)o3)C(=O)NC2=S)c1	2%	-23%	?	-21%	-1%	-4%
CC1C/C(=N/N2C(=O)CSC2=S)CC(C)(C)C1 (centres undefined)	-36%	?	31%	13µM*	1%	-1%
O=C(O)c1cccc(-n2cnc3cccnc32)c1	.	1%	.	.	.	14%
Cc1ccc(/C=[N+](\[O-])c2ccc(N(C)C)cc2)c2nsnc12	-7%	28µM*	-108%	132%	-33%	-12%
C=CCN1C(=O)C(Cc2ccc(F)cc2)S/C1=N/N=C/c1ccco1 (centres undefined)	-20%	-2%	2%	?	11%	?
O=C(CSCc1c(Cl)cccc1Cl)NCc1ccco1	-28%	1%	?	13µM*	13%	-3%
COc1ccccc1OCC(=O)N/N=C1\CCCCc2ccccc21	12%	13%	?	?	1%	-3%
O=C(Nc1ccc2c(c1)OCO2)c1nn(-c2ccccc2)c(=O)c2ccccc12	-1%	-8%	12µM*	13µM*	-2%	2%
CCOC(=O)C(=O)N/N=C/c1ccco1	-4%	2%	22%	0%	0%	4%
CC(C)CN(CCNC(=O)c1cn(C)c2ccc(S(=O)(=O)N3CCCC3)cc2c1=O)CC(C)C	-7%	3%	-2%	9.3µM*	-4%	-2%
Cc1ccc(-n2nnnc2SC(C)C(=O)Nc2ccc(Cl)cn2)cc1 (centres undefined)	-43%	0%	?	9.3µM*	-9%	-8%
COc1ccc(OC)c(CNC(=O)C2CCN(S(=O)(=O)c3cn(C)cn3)CC2)c1	.	36%	.	.	.	16%
O=C1C=C(c2cccc(Br)c2)C[C@@H](c2ccc(Cl)cc2)C1	-30%	.	.	.	-1%	.
Cc1ccc(NC(=O)COc2ccc(C(=O)c3ccccc3)cc2)c(O)c1	16µM*	-12%	?	?	-2%	1%
NS(=O)(=O)c1ccc(O)c(N2C(=O)c3cccc4c(C(=O)O)ccc(c34)C2=O)c1	-4%	.	25%	15%	0%	2%
Cc1ccc(C(C(=O)NC2CCCC2)N(C(=O)Cc2cccs2)c2ccc3c(c2)OCCO3)cc1 (centres undefined)	1%	-7%	3.3µM*	?	3%	-3%
O=C(NCC(=O)N(Cc1ccccc1)C(C(=O)NC1CCCC1)c1cccnc1)c1ccco1 (centres undefined)	-8%	0%	1%	17µM*	0%	-4%
CCOC(=O)C1=C(O)/C(=C/c2ccc(-c3ccccc3C(=O)O)o2)SC1=Nc1ccc(OC)cc1	-12%	?	-21%	1%	4%	-17%
O=[N+]([O-])c1cccc(/C=N/Nc2nc(NCc3ccccc3)nc(N3CCOCC3)n2)c1	-28%	-14%	?	?	-19%	-11%
CCOc1ccc(CNCc2c(C(=O)O)n(Cc3ccccc3C)c3cc(OC)ccc23)cc1OC	.	2%	.	.	.	-3%
Cc1ccc(S(=O)(=O)CNC(=S)c2ccc3ccccc3c2)cc1	-36%	3.2µM*	.	3%	-8%	-3%
Cc1ccc(Cn2nnnc2CN2CCC(n3nnc4cc(C(F)(F)F)ccc43)CC2)cc1	78%	-1%	?	-15%	-11%	?
COc1cc(-c2nc(Cn3nnc(C(=O)Nc4ccccc4C)c3C)c(C)o2)cc(OC)c1OC	.	5%	.	.	.	21%
SMILES	AmpC inh no detg	Sm TGR inh	Pf growth 48h	Pf growth 96h	SARS PLpro yeast	AmpC detergent
CCc1ccccc1N1CC(c2nc3ccccc3n2CCOc2ccc(Cl)c(C)c2)CC1=O (centres undefined)	.	-7%	.	.	.	-4%
CCOc1ccc(C2CC(c3ccccc3C)n3nc(N)nc3N2)cc1 (centres undefined)	32µM*	8%	-28%	?	9%	-4%
Cn1c(CCNC(=O)c2ccc(Cl)cc2)n[nH]c1=S	-20%	1%	45%	55%	0%	?
CCN1CCOC(=O)C1CC(=O)Nc1ccc(Br)cc1 (centres undefined)	.	7.9µM*	.	.	.	-2%
N#Cc1cc(C(=O)c2cc(Br)ccc2O)cn(Cc2ccccc2)c1=O	?	0%	?	?	0%	3%
COC(=O)CN1C(=S)N(c2ccc(F)cc2)C(=O)C1CC(=O)Nc1ccc(F)cc1 (centres undefined)	20%	-1%	10µM*	?	0%	3%
CC(=O)Oc1cc(C)c(OC(C)=O)c2ccccc12	.	.	6.7µM*	4.8µM*	.	.
CCCCc1c(C)nc2cc(-c3ccco3)[nH]n2c1=O	-42%	-29%	?	?	0%	?
Cc1ccc(C)c(N2CCN(c3ncccc3[N+](=O)[O-])CC2)c1	-27%	-1%	?	?	-9%	-3%
CNc1nc(N/N=C/c2cc3c(cc2[N+](=O)[O-])OCO3)nc(Nc2ccccc2)n1	16%	-2%	2.6µM*	-13%	-1%	3%
COc1ccc(Cl)cc1NC(=O)CN(C)C(=O)c1sccc1-c1ccccc1	-1%	0%	-42%	-54%	2%	11%
Cc1cc(C)c(NC(=O)C2CCN(C(=O)N3CC(C)Oc4ccc(Cl)cc43)CC2)c(C)c1 (centres undefined)	.	0%	.	.	.	-1%
Cc1ccc(C(=O)COC(=O)C2C3C=CC(C3)C2C(=O)OCC(=O)c2ccc(C)c(C)c2)cc1C (centres undefined)	-13%	8%	?	1.2µM*	3%	-2%
CCCN1C2=NCCN2c2ccccc21	-8%	70%	-9%	4.1µM*	0%	?
Cc1nn2c(NCCCN(C)C)c3c(nc2c1-c1ccccc1)CCC3	28%	-10%	.	10µM*	3%	?
O=[N+]([O-])c1c(NCCO)cc(N2CCC3(CC2)OCCO3)c2nonc12	0%	-3%	-9%	?	3%	2%
CC(C)(C)NC(=O)c1cc(C(C)(C)C)c(O)c(C(C)(C)C)c1	-27%	-1%	?	9.3µM*	18%	-9%
Cc1ccc(C(=O)N(CCc2ccccc2)Cc2ccccc2)cc1S(=O)(=O)N1CCCCC1	-9%	7%	13µM*	8.3µM*	1%	?

Source: PubChem BioAssay (National Center for Advancing Translational Sciences (NCATS))
